Measured values taken from the supplement of paper PMC10338343.
± gives the standard deviation.

tested on: MILI (PIWIL2) piRISC loaded with L1MC piRNA (26 nt); assay: pre-steady-state target cleavage rate (min^-1); guide: L1MC piRNA 5'p-UAACUAAAUACUAUGCAAGCUGUAGG; MIWI and MILI are mouse PIWI proteins and EfPiwi is from a freshwater sponge; tags in brackets are library labels; higher = faster piRNA-guided slicing of the target; settings: auxiliary factor: 500 nM mouse GTSF1
Procedure, shortened: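 Cleave-'n-Seq reactions paired 0.1 nM transcribed, DNA-blocked target RNA library with 1 nM active affinity-purified piRISC holding one synthetic guide, plus or minus 500 nM GTSF1 partner protein, in HEPES–potassium acetate buffer at 33 °C for 0–8 or 0–960 min. After sequencing of uncleaved targets and normalisation to depth and weakly complementary targets, the pre-steady-state cleavage rate was taken from a burst-and-steady-state fit. Three trials were pooled, and k3 was capped at 0.0001 min^-1.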

| Sequence | pre-steady-state target cleavage rate |
| --- | --- |
| UCCUCCUACUCCUUGCAUAGUAUUUACAAA | 0.0842 ± 0.022 |
| UCCUGGAUGAGCUUGCAUAGAAAUUAGUUA | 0.0228 ± 0.0075 |
| UCCUGGAUGUCGAACGUAUCUAUUUCAGUUA | < 0.0001 |
| UCCUGGAUCAGCUUGCUUAGUUUUUAGUUA | 0.0369 ± 0.011 |
| UCCUGGAUGUCGAAGCAUAGUAUUUGAGUUA | 0.0579 ± 0.012 |
| UCCUGGAACAGCUUGCUAUGUAUUUAGAAA | 0.00873 ± 0.0046 |
| UCCUGGAUGUCCAUGCUUAGUAUUUAGUUA | 0.0223 ± 0.0087 |
| UCCUGGUACAGCUUGCUAAGUAUUUACAAA | 0.0119 ± 0.0056 |
| UCCUGGUACAGCUUGCAUAGAUAUUAGUUA | 0.0155 ± 0.005 |
| UCCUGGUAGAGCUUGCAUAGAAUUUAGUUA | 0.0311 ± 0.0054 |
| UCCUCCUACAGCUUCCAUAGUAUUUUGUUA | 0.0182 ± 0.0077 |
| UCCUGGAUGUCCUUGCAUAGUAUUUUCUAA | 0.0134 ± 0.0068 |
| UCCUGGAUGUCGAUGCUUAGUAUAUAGUUA | 0.0304 ± 0.0073 |
| UCCUCCUACAGCUUGCAUAGCAUUUAGUUA | 0.0883 ± 0.013 |
| UCCUGGAUGUCGAACGAUAGUAUUUAGUAA [g3:g14:cont:t1A] | < 0.0001 |
| UCCUGGAUCAGCUACCAUAGUAUUUAGUAA | 0.127 ± 0.012 |
| UCCUCCUACAGCUUGCAUACUAUUUUCAAA | 0.0677 ± 0.018 |
| UCCUGGAUGUGCUUGCAUAGUAAUAAGUUA | 0.0448 ± 0.016 |
| UCCUGGAUCAGCUUGCAUAGUAUUAACAAA | 0.0885 ± 0.022 |
| UCCUGGAUGAGCAACCAUAGUAUUUAGUUA | 0.0437 ± 0.011 |
| UCCUGGAACAGCAUGCAUAGUAUUUACUUA | 0.221 ± 0.034 |
| UCCUGGAUGUCCUUCCUUAGUAUUUAGUUA | 0.00908 ± 0.0046 |
| UCCUGGAACAGCUUGCAAUGUAUUUACAAA | 0.0552 ± 0.017 |
| UCCUGGAUGUGCUUGCCAUAGUAUUUAGUUA | 0.014 ± 0.0071 |
